Source: PubChem (several laboratories)
SENP8 block-1: inhibitors of human SENP8 protease. Q96LD8. recombinant SENP8, Nedd8 substrate fluorescence. inhibition, % at 20 µM. 360,000 tested, 0.64% active. AID 602440; in the data active = inhibition mostly above about 40%, no sharp cut-off; inactive = mostly below about 27%
Target sequence (Q96LD8 whole entry, looked up): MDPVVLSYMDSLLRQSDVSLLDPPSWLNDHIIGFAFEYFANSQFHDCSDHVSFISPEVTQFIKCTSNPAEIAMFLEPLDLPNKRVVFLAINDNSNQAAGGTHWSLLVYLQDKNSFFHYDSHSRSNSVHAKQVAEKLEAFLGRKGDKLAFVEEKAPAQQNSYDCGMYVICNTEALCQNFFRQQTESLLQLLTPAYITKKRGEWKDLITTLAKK
SENP6 inh: inhibitors of human SENP6 protease. inhibition, % at 10 µM. Recombinant SENP6 catalytic domain, aminoluciferin luminescence. AID 2599. 330,000 tested, 1.8% active;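 active = inhibition above about 50% at the single tested dose, limit read from the data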;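 note: plate controls were DMSO wells with enzyme for no effect and DMSO wells lacking enzyme for full effect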
Platelet DG rel: platelet dense granule release activity; human platelet-rich plasma, SFLLRN dense granule ATP release, luminescence; inhibition, %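 (compounds screened at 7.5 µM in platelet-rich plasma)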; 300,000 tested, 0.22% active; AID 1663;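 active = mean replicate score, as percent of positive control, at or above 50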
SENP8 block-2: blocks the human protease SENP8; Q96LD8; purified SENP8, Z-RLRGG-aminoluciferin cleavage, luminescence; inhibition, % at 10 µM; 330,000 tested, 1.2% active; in the data active = inhibition above about 50%
SENP7 inh: inhibitors of human SENP7 protease; 330,000 tested, 1.5% active; inhibition, % at 5 µM; recombinant SENP7, Z-RLRGG-aminoluciferin luminescence, 40 min; AID 434973;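 active = inhibition above about 50% at the single test dose, limit read from the data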;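 note: plate controls were DMSO with enzyme for no effect and no enzyme buffer wells for full effect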
Target sequence (Q9BQF6 706-1050 limits assumed): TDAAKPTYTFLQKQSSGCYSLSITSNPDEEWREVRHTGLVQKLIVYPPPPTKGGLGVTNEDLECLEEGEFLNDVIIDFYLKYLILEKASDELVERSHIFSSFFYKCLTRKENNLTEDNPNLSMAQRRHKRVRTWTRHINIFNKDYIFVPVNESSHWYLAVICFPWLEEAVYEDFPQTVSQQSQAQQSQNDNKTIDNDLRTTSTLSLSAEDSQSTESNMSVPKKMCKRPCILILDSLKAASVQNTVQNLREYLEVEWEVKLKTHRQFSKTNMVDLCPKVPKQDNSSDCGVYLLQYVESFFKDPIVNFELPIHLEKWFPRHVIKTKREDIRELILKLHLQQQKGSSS
SENP8 conf: SENP8 (human) inhibition, single concentration confirmation; shares compounds with SENP8 block-1; purified SENP8, Nedd8-AMC/pro-Nedd8 cleavage fluorescence, 30 min; inhibition, % at 25 µM; 1,400 tested, 15% active; AID 624319; in the data active = inhibition mostly above about 39%, no sharp cut-off; inactive = mostly below about 34%
Numbers without * were called inactive; i = inactive; . = no result given. Rows were chosen to be rich in hits. Some 2.4% of all compounds tested hit in one or more screens of this group.

SMILES	SENP8 block-1	SENP6 inh	Platelet DG rel	SENP8 block-2	SENP7 inh	SENP8 conf
O=C(COC(=O)/C=C/c1ccccc1Cl)NC(=O)NCc1ccccc1	8	-12	.	5	17	.
C[C@H](CCC(=O)O)[C@H]1CC[C@H]2[C@@H]3CC[C@@H]4C[C@H](O)CC[C@]4(C)[C@H]3CC[C@]12C	64*	4	.	4	-7	13
O=C(Nc1cccnc1)c1ccc([N+](=O)[O-])s1	43*	10	.	3	10	30
Cc1ccccc1N(CC(=O)NCc1ccccc1)C(=O)CCC(=O)Nc1nccs1	6	-29	23	-7	-6	.
CC1=NN(c2ccc(S(=O)(=O)O)cc2C)C(=O)C1	69*	6	4	-4	2	11
O=C(O)c1cccc(C(=O)O)c1	45*	-9	-3	-17	12	12
COCCNC(=O)c1cc2nc3c(c(C(F)(F)F)n2n1)CCc1ccccc1-3	-428	-14	-2	-7	-8	.
O=C(CCS(=O)(=O)Cc1ccccc1)N1CCc2ccccc2C1	8	-3	0	-2	5	.
COc1ccc(N/C=C/C(=O)c2ccc3c(c2)OCO3)cc1OC	-4	35	15	12	-19	.
Cc1ccc(C(=O)N2CCc3ccccc32)cc1	12	11	-1	0	0	.
CC1=C(C(=O)OC(C)C)C2(O)C(=O)c3ccccc3C2(O)N1 (configuration not stated)	26	1	-2	6	5	.
Cc1[nH][nH]c(=O)c1C(c1c(C)[nH][nH]c1=O)c1cn(Cc2ccccc2Cl)c2ccccc12	79*	.	0	.	.	73*
O=C(NCC(=O)N(CC1CCCO1)C(C(=O)NC1CCCC1)c1cccnc1)c1ccco1 (configuration not stated)	42*	2	-1	2	-1	14
Cn1c(=O)c2c(nc(CN3CCN(C(=O)c4ccco4)CC3)n2CC(=O)C(C)(C)C)n(C)c1=O	7	-6	2	7	1	.
CC(Nc1c([N+](=O)[O-])c(=O)oc2ccccc12)C(Cl)c1ccccc1 (configuration not stated)	52*	-13	0	2	4	11
CC1=NN(c2ccccc2)C(=O)C1C(=O)c1cc([N+](=O)[O-])cc([N+](=O)[O-])c1 (configuration not stated)	51*	17	11	-6	-10	-5
CCOc1ccc(C(=O)N/N=C/c2c(C)[nH]c(=O)[nH]c2=O)cc1	.	-27	-6	1	-1	.
Cc1cccc(N2C(=O)/C(=C\c3ccc(C(=O)O)cc3)c3ccccc3C2=O)c1	43*	33	-4	5	23	-37
CCOc1ccc(NC2=CC(=O)C(=O)c3ccccc32)cc1	-186	.	.	.	.	.
CC(=O)N(C)c1ccc(N=Nc2c(C)[nH]n(-c3ccccc3)c2=O)cc1	30	9	6	-1	-3	.
COC(=O)N/N=C1/C/C(=N\NC(=O)OC)c2ccccc21	81*	16	-2	18	15	96*
CNC(=O)NNC(=O)c1nc(-c2ccccc2)c(C)o1	6	11	-21	8	1	.
CCCCCCCCN1C(=O)[C@H](CC(=O)NCCc2ccccc2OC)C[C@@]2(C(=O)OCC)CCCC=C12	6	.	.	.	.	.
O=C(O)c1cc(Cl)ccc1OS(=O)(=O)c1ccc(Cl)s1	0	22	.	-9	4	.
Cc1cccc(NS(=O)(=O)c2cc(C(=O)OCC(=O)Nc3cc(C)on3)ccc2C)c1	41*	8	3	7	7	19
SMILES	SENP8 block-1	SENP6 inh	Platelet DG rel	SENP8 block-2	SENP7 inh	SENP8 conf
COc1ccc([N+](=O)[O-])cc1NC(=S)NC(=O)C(C)(C)C	40*	-1	4	2	2	27
CCCN(CC(=O)Nc1ccccc1OC)C(=O)c1ccc(=O)[nH]c1	12	-18	-5	6	2	.
Nc1scc2c(C(=O)O)nn(-c3ccccc3)c(=O)c12	40*	-17	.	12	6	20
CCOc1cc(/C=C2/SC(=Nc3ccccc3)N(Cc3cccnc3)C2=O)ccc1OCC#N	40*	-21	10	4	0	15
CCOC(=O)c1c(C)[nH]c(N=Nc2ccccc2Cl)c1C	35	-2	3	17	31	.
O=C(CSC1=NNC(c2ccccn2)S1)Nc1ccccc1 (configuration not stated)	48*	-18	17	4	9	20
Cc1ccc(C(=O)NCc2ccccn2)c(Cl)c1	41*	3	9	-6	-5	22
COC(=O)c1cc(C(=O)Nc2nc3ccccc3[nH]2)cc([N+](=O)[O-])c1	-4	9	0	4	2	.
CC1=[N+](C)N(c2ccccc2)C(=O)C1N=C/C=C/c1ccccc1 (configuration not stated)	42*	-21	2	-11	-7	5
c1ccc(N2CCN(c3nc4cc5c(cc4s3)OCO5)CC2)cc1	-2	-2	0	-2	-4	.
CCN(CC)c1ncnc2c1cnn2Cc1ccc(Cl)cc1	41*	13	8	1	5	3
O=C(CCC1CCCC1)N1CCN(C(=O)c2cccnc2)CC1	41*	-4	6	-12	-5	10
COc1ccccc1N1C(=O)C2C(c3ccc(F)cc3)NN(C(=O)c3ccc(C)cc3)C2C1=O (configuration not stated)	44*	-13	14	-1	6	21
O=C(N/N=C/c1ccncc1)c1cccc(S(=O)(=O)N2CCCC2)c1	16	-3	.	5	2	.
Cc1ccc(-c2noc(/C=C/c3ccccc3)n2)cc1	10	22	15	14	4	.
CCCc1cc(C(=O)NC2CCCCC2)no1	16	-25	0	-10	-4	.
O=C(c1cc([N+](=O)[O-])cc([N+](=O)[O-])c1)N1CCN(Cc2ccc3c(c2)OCO3)CC1	50*	28	7	6	2	20
CNC(=O)/C(C#N)=c1\s/c(=C/C(=O)OC)c(=O)n1-c1ccccc1	8	-12	-4	-2	-12	.
CC1CN(c2ccc([N+](=O)[O-])c(NCCOc3ccccc3)c2)CC(C)N1 (configuration not stated)	38*	-15	15	1	1	6
Cc1ccc(-n2c(C)cc(C(=O)CSc3nncs3)c2C)cc1	16	-14	1	6	1	.
CC(C)C(=O)N1CCCCCCN1C(=O)C(C)C	3	.	.	.	.	.
Cn1c(NCc2ccccc2)nc2cc(-c3ccccc3)sc2c1=O	-100	.	.	.	.	.
O=C(/C=C/CCc1ccc2c(c1)OCO2)N1CCCCC1	57*	-8	.	3	8	0
COc1cc(C(c2c(C)[nH][nH]c2=O)c2c(C)[nH][nH]c2=O)ccc1OS(=O)(=O)c1ccc(C)cc1	56*	17	3	-7	1	38
